Measurements as given in PubChem BioAssay AID651863 (Broad Institute, 2012).
Results with a measured potency or affinity are listed apart. The source made the active and inactive calls.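 How the source made its calls: active means compounds whose fitted half-maximal cell-killing dose is at most twice the top tested dose; inconclusive means flat curve with 30 to 70 percent signal loss, or poor fit; inactive means the rest.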

Assay: HEK293T cell cytotoxicity, dose response, cytotoxicity control, luminescence plate reader, powder samples, set 4 (AID 651863)
Details: HEK293T viability, CellTiter-Glo ATP luminescence, 48 h; series mostly up to 26 µM; activity change, negative = cytotoxicity: at the top concentration
With `O=C(NC[C@@H]1c2ccccc2CCN1C(=O)[C@@H]1CCCC[C@@H]1C(=O)O)c1ccccc1CO` the “activity change, negative = cytotoxicity” value was -10.7% (inactive).
With `CC(C)CNc1nc(NS(=O)(=O)c2ccccc2)c2ccccc2n1` the “activity change, negative = cytotoxicity” value was 11.1% (inactive).
With `CCOC(=O)C(C(=O)OCC)c1nc(NS(=O)(=O)c2c(C)cc(C)cc2C)c2ccccc2n1` the “activity change, negative = cytotoxicity” value was 13.7% (inactive).
For `O=C(O)c1ccccc1C(=O)NC[C@@H]1c2ccccc2CCN1C(=O)[C@@H]1CCCC[C@@H]1C(=O)O`, the “activity change, negative = cytotoxicity” value was -2.02% (inactive).
In the case of `NC(=O)[C@H]1CCCC[C@H]1C(=O)N1CCc2ccccc2[C@H]1CN1C(=O)c2ccccc2C1=O`, the “activity change, negative = cytotoxicity” value is reported as 2.88% (inactive).
In the case of `COC(=O)[C@@H]1CCCC[C@@H]1C(=O)N1CCc2ccccc2[C@@H]1CN1C(=O)c2ccccc2C1=O`, the “activity change, negative = cytotoxicity” value is reported as 12.2% (inactive).
In the case of `C=CC(=O)NC[C@@H]1c2ccccc2CCN1C(=O)[C@@H]1CCCC[C@@H]1C(=O)O`, the “activity change, negative = cytotoxicity” value is reported as 23.2% (inactive).
For `COC(=O)CNc1nc(NS(=O)(=O)c2c(C)cc(C)cc2C)c2ccccc2n1`, the “activity change, negative = cytotoxicity” value was 6.41% (inactive).
For `COc1ccccc1CCNC(=O)[C@@H]1c2ccccc2CCN1C(=O)C1CCCCC1C(=O)O` (some centres not stated), the outcome was “inactive”.
For `O=C(NC[C@@H]1c2ccccc2CCN1C(=O)[C@@H]1CCCC[C@@H]1C(=O)O)c1ccccc1`, the “activity change, negative = cytotoxicity” value was 6.54% (inactive).
In the case of `O=S(=O)(Nc1nc(NCC2CCCCC2)nc2ccccc12)c1ccccc1`, the “activity change, negative = cytotoxicity” value is reported as 14.8% (inactive).
In the case of `COC(=O)C1CCCCC1C(=O)N1CCc2ccccc2C1CN1C(=O)c2ccccc2C1=O` (configuration not stated), the “activity change, negative = cytotoxicity” value is reported as 22.2% (inactive).
For `Cc1ccc(S(=O)(=O)Nc2cc(C(C(=O)OC(C)C)C(=O)C(F)(F)F)c(O)c3ccccc23)c(C)c1` (configuration not stated), the “activity change, negative = cytotoxicity” value was 5.36% (inactive).
In the case of `O=C(O)CCCC(=O)N1CCc2ccccc2C1CN1C(=O)c2ccccc2C1=O` (configuration not stated), the “activity change, negative = cytotoxicity” value is reported as 15.4% (inactive).
For `O=C(O)[C@@H]1CCCN1C(=O)N1CCc2ccccc2[C@H]1CN1C(=O)c2ccccc2C1=O`, the “activity change, negative = cytotoxicity” value was 10.4% (inactive).
With `O=C(NCCO)c1ccccc1C(=O)NC[C@@H]1c2ccccc2CCN1C(=O)C1CCCCC1C(=O)O` (some centres not stated) the “activity change, negative = cytotoxicity” value was -7.16% (inactive).
With `O=C(NC[C@@H]1c2ccccc2CCN1C(=O)[C@@H]1CCCC[C@@H]1C(=O)O)c1ccc(CN2CCOCC2)cc1` the “activity change, negative = cytotoxicity” value was 21.5% (inactive).
In the case of `O=C(Cc1ccccc1)NC[C@@H]1c2ccccc2CCN1C(=O)[C@@H]1CCCC[C@@H]1C(=O)O`, the “activity change, negative = cytotoxicity” value is reported as 7.9% (inactive).
In the case of `O=C(NCCc1ccccc1)c1ccccc1C(=O)NC[C@@H]1c2ccccc2CCN1C(=O)C1CCCCC1C(=O)O` (some centres not stated), the “activity change, negative = cytotoxicity” value is reported as -7.39% (inactive).
For `O=C(O)CCC(=O)N1CCc2ccccc2C1CN1C(=O)c2ccccc2C1=O` (configuration not stated), the “activity change, negative = cytotoxicity” value was 9.32% (inactive).
With `COC(=O)[C@H]1CCCC[C@H]1C(=O)N1CCc2ccccc2[C@H]1CN1C(=O)c2ccccc2C1=O` the “activity change, negative = cytotoxicity” value was -2.4% (inactive).
With `Cc1cc(C)c(S(=O)(=O)Nc2cc(C(C(=O)OCc3ccccc3)C(=O)OCc3ccccc3)c(O)c3ccccc23)c(C)c1` the “activity change, negative = cytotoxicity” value was 13% (inactive).
With `Cc1ccccc1S(=O)(=O)Nc1cc(C(C(=O)OC(C)C)C(=O)C(F)(F)F)c(O)c2ccccc12` (configuration not stated) the “activity change, negative = cytotoxicity” value was -9.77% (inactive).
In the case of `CCOC(=O)Cc1nc(NS(=O)(=O)c2c(C)cc(C)cc2C)c2ccccc2n1`, the “activity change, negative = cytotoxicity” value is reported as 11.4% (inactive).
With `O=C(O)[C@H]1CCCC[C@H]1C(=O)NC(CN1C(=O)c2ccccc2C1=O)c1ccccc1` (some centres not stated) the “activity change, negative = cytotoxicity” value was 3.37% (inactive).
For `O=C1c2ccccc2C(=O)N1C[C@@H]1c2ccccc2CCN1C(=O)OCc1ccccc1`, the “activity change, negative = cytotoxicity” value was -10.3% (inactive).
With `Cc1ccc(S(=O)(=O)NNc2nc(N3CC(O)CC3C(=O)O)nc3ccccc23)cc1` (configuration not stated) the “activity change, negative = cytotoxicity” value was 2.02% (inactive).
For `O=C(O)C1CCCCC1C(=O)N1CCc2ccccc2C1CN1C(=O)Cc2ccccc2C1=O` (configuration not stated), the “activity change, negative = cytotoxicity” value was -9.79% (inactive).
In the case of `O=C(O)[C@H]1CCCC[C@H]1C(=O)N1CCc2ccccc2[C@H]1CNc1nc(Cl)nc2ccccc12`, the “activity change, negative = cytotoxicity” value is reported as -3.45% (inactive).
In the case of `O=C(O)Cc1ccccc1C(=O)N1CCc2ccccc2[C@H]1CN1C(=O)c2ccccc2C1=O`, the “activity change, negative = cytotoxicity” value is reported as 2.94% (inactive).
With `O=C1c2ccccc2C(=O)N1C[C@@H]1c2ccccc2CCN1C(=O)C1CCCCC1` the “activity change, negative = cytotoxicity” value was 13.3% (inactive).
With `O=C(O)CC(=O)N1CCc2ccccc2C1CN1C(=O)c2ccccc2C1=O` (configuration not stated) the “activity change, negative = cytotoxicity” value was -4.51% (inactive).
